According to the supplement of paper PMC10849652:
Targets with a hit are over-represented here; the source holds about 7,900 in all. About 0.6% of all pairs of compound and target were hits. Values without a mark were called inactive.

Legend:
Assay in all cases: log2 fold change, soluble protein after heating vs DMSO (PISA); higher = thermal stabilisation; K562 cells, 10 uM, 30 min; active = over 0.2 and 3.5 SD of the protein, either way, in both replicates (recomputed)
[1] = compound: CS(=O)(=O)c1ccc(-c2cnc(N)c(C(=O)Nc3ccccc3)n2)cc1
How it was run: (§1)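 For each measurement, 10 μM compound was applied for 30 min to K562 cells at 2×10^6 cells/mL. Aliquots were heated for 3 min across 48°C-58°C, pooled, and extracted in PBS with 0.5% NP-40 at 4°C; the supernatant after 21,000xg for 90 min was soluble protein. This was quantified by TMTpro 16plex LC-MS/MS with channel sums equalised, and thermal stability was reported relative to control samples from duplicates, on a log2 fold-change scale.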

crizotinib = compound: C[C@@H](Oc1cc(-c2cnn(C3CCNCC3)c2)cnc1N)c1c(Cl)ccc(F)c1Cl [crizotinib]
How it was run: as §1

[2] = compound: C[C@@H]1COCCN1C2=NC(=NC(=C2)C3(CC3)S(=O)(=O)C)C4=C5C=CNC5=CC=C4
How it was run: as §1

[3] = compound: C[C@H](C1=CC=C(C=C1)C(=O)NC2=C3C=CNC3=NC=C2)N
How it was run: as §1

duvelisib = compound: C[C@H](Nc1ncnc2nc[nH]c12)c1cc2cccc(Cl)c2c(=O)n1-c1ccccc1 [duvelisib]
How it was run: as §1

gandotinib = compound: Cc1cc(Nc2cc(CN3CCOCC3)c3nc(C)c(Cc4ccc(Cl)cc4F)n3n2)n[nH]1 [gandotinib]
How it was run: as §1

tozasertib = compound: Cc1cc(Nc2cc(N3CCN(C)CC3)nc(Sc3ccc(NC(=O)C4CC4)cc3)n2)n[nH]1 [tozasertib]
How it was run: as §1

[4] = compound: Cc1cc(SCc2sc(-c3ccc(C(F)(F)F)cc3)nc2C)ccc1OCC(=O)O
How it was run: as §1

doramapimod = compound: Cc1ccc(-n2nc(C(C)(C)C)cc2NC(=O)Nc2ccc(OCCN3CCOCC3)c3ccccc23)cc1 [doramapimod]
How it was run: as §1

ispinesib = compound: Cc1ccc(C(=O)N(CCCN)[C@@H](c2nc3cc(Cl)ccc3c(=O)n2Cc2ccccc2)C(C)C)cc1 [ispinesib]
How it was run: as §1

bafetinib = compound: Cc1ccc(NC(=O)c2ccc(CN3CC[C@H](N(C)C)C3)c(C(F)(F)F)c2)cc1Nc1nccc(-c2cncnc2)n1 [bafetinib]
How it was run: as §1

[5] = compound: Cc1cccc(CC(=O)N2CCc3c2ccc(-c2cn(C)c4ncnc(N)c24)c3F)n1
How it was run: as §1

nilotinib = compound: Cc1cn(-c2cc(NC(=O)c3ccc(C)c(Nc4nccc(-c5cccnc5)n4)c3)cc(C(F)(F)F)c2)cn1 [nilotinib]
How it was run: as §1

[6] = compound: Cc1nc(Nc2n[nH]c3c2CN(C(=O)N[C@H](CN(C)C)c2ccccc2)C3(C)C)c2sccc2n1
How it was run: as §1

dasatinib = compound: Cc1nc(Nc2ncc(C(=O)Nc3c(C)cccc3Cl)s2)cc(N2CCN(CCO)CC2)n1 [dasatinib]
How it was run: as §1

[7] = compound: Cc1ncc(-c2ccnc(Nc3ccc(S(C)(=O)=O)cc3)n2)n1C(C)C
How it was run: as §1

[8] = compound: Cn1cc(-c2ccc3c(c2)CCN3C(=O)Cc2cccc(C(F)(F)F)c2)c2c(N)ncnc21
How it was run: as §1

[9] = compound: Cn1cc(-c2ccc3nnc(C(F)(F)c4ccc5ncccc5c4)n3n2)cn1
How it was run: as §1

tipifarnib = compound: Cn1cncc1[C@@](N)(c1ccc(Cl)cc1)c1ccc2c(c1)c(-c1cccc(Cl)c1)cc(=O)n2C [tipifarnib]
How it was run: as §1

mubritinib = compound: FC(F)(F)c1ccc(/C=C/c2nc(COc3ccc(CCCCn4ccnn4)cc3)co2)cc1 [mubritinib]
How it was run: as §1

UniProt P25788, sequence (P25788 whole entry, looked up): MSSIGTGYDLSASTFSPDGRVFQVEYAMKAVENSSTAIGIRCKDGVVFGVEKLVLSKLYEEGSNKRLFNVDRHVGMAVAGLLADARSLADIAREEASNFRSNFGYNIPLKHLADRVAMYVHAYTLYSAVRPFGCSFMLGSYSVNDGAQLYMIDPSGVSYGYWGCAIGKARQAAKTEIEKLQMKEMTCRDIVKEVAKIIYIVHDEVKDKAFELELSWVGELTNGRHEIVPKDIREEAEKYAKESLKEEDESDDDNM
UniProt P31323, sequence (P31323 whole entry, looked up): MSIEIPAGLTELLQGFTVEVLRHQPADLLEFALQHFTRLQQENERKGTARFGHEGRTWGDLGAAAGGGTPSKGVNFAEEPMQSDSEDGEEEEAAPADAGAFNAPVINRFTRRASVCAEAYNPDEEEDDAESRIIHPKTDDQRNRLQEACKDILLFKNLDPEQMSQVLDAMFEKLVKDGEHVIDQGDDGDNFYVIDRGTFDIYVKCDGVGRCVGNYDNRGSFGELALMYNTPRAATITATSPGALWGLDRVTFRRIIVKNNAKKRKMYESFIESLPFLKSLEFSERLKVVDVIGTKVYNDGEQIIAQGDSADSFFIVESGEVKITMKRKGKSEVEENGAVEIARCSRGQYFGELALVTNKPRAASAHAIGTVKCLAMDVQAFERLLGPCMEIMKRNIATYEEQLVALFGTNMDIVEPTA
UniProt Q9Y2Y1, sequence (Q9Y2Y1 whole entry, looked up): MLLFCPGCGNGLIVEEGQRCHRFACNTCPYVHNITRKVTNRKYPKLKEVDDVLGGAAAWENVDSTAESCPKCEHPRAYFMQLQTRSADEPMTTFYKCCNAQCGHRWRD
UniProt Q96AD5, sequence (Q96AD5 whole entry, looked up): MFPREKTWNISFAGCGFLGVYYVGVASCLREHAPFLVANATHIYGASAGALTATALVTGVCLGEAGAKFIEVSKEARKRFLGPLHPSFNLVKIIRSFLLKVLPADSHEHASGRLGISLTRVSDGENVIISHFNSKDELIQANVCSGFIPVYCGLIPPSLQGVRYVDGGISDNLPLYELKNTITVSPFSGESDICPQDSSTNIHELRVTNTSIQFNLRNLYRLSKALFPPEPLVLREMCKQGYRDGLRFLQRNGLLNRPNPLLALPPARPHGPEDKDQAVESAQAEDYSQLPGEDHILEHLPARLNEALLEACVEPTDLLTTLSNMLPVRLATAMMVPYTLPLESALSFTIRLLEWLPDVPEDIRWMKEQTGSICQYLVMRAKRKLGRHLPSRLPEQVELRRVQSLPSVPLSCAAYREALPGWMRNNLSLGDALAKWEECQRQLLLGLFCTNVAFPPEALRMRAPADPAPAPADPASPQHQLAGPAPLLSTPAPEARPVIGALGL
UniProt P17980, sequence (P17980 whole entry, looked up): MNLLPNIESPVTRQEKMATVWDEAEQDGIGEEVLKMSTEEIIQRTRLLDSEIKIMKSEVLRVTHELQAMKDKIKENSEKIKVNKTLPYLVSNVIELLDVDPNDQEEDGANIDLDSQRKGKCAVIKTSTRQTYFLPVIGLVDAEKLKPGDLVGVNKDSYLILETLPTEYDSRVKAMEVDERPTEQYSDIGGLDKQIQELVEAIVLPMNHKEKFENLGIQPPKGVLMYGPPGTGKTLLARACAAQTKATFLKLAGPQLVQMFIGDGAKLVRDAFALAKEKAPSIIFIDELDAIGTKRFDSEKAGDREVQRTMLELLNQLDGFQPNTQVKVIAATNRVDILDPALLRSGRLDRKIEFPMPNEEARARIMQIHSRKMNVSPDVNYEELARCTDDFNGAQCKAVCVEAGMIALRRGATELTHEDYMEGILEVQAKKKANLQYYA
UniProt Q9Y5K3, sequence (Q9Y5K3 whole entry, looked up): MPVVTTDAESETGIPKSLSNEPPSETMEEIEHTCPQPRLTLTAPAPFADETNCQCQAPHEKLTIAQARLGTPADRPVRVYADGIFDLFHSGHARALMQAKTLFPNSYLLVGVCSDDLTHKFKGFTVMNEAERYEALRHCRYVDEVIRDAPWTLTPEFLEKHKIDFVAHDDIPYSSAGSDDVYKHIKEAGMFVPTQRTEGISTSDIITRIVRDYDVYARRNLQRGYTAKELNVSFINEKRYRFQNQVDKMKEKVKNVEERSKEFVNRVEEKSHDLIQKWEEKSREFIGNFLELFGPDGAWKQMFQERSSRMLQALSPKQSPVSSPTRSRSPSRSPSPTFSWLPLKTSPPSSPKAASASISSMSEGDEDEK
UniProt Q04759, sequence (Q04759 whole entry, looked up): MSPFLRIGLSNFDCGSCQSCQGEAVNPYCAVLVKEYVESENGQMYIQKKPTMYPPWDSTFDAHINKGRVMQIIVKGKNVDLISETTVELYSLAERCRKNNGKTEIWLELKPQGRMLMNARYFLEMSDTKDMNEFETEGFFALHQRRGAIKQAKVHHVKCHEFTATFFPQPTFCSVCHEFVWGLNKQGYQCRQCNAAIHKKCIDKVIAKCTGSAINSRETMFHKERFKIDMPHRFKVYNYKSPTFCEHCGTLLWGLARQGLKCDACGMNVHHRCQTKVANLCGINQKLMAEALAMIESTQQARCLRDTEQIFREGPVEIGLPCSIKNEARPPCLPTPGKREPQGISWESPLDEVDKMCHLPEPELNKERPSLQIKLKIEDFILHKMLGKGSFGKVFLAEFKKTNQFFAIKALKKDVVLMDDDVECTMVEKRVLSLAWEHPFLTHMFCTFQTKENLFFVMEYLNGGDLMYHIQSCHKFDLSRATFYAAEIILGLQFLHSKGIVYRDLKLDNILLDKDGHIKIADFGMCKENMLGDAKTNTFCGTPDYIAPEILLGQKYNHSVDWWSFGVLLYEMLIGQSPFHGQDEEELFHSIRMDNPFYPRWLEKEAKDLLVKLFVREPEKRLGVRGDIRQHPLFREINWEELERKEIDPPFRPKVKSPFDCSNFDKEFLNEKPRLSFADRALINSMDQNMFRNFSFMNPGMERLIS
UniProt P50897, sequence (P50897 whole entry, looked up): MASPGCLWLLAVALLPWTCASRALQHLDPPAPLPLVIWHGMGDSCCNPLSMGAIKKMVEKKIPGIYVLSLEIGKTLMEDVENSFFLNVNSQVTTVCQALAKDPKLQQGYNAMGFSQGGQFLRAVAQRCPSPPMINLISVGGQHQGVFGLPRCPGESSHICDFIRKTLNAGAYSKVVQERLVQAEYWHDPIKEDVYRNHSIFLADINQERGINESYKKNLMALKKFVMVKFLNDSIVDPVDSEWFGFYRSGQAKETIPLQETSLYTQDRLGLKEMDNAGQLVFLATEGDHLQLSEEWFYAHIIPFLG
UniProt Q16537, sequence (Q16537 whole entry, looked up): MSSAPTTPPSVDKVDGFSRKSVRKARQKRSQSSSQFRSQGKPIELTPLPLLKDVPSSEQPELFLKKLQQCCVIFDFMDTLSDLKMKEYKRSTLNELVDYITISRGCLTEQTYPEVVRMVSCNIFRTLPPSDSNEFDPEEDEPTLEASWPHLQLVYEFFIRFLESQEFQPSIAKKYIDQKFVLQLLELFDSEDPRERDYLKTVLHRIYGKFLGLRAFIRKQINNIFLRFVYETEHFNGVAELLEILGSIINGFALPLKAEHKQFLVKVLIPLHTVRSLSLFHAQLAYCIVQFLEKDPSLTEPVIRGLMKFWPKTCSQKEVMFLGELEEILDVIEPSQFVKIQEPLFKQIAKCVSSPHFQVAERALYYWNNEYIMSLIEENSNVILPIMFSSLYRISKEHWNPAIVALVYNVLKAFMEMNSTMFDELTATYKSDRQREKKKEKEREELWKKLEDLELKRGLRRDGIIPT
UniProt Q8N8N7, sequence (Q8N8N7 whole entry, looked up): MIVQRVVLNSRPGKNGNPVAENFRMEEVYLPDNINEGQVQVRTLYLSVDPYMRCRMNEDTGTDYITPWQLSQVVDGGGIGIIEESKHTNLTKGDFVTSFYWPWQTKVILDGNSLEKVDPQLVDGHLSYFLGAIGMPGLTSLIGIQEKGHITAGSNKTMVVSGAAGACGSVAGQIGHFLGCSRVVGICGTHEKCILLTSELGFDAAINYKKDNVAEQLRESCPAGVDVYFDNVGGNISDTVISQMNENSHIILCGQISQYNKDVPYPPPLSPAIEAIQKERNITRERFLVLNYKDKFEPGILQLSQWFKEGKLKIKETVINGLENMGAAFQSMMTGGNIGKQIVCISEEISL
UniProt Q14181, sequence (Q14181 whole entry, looked up): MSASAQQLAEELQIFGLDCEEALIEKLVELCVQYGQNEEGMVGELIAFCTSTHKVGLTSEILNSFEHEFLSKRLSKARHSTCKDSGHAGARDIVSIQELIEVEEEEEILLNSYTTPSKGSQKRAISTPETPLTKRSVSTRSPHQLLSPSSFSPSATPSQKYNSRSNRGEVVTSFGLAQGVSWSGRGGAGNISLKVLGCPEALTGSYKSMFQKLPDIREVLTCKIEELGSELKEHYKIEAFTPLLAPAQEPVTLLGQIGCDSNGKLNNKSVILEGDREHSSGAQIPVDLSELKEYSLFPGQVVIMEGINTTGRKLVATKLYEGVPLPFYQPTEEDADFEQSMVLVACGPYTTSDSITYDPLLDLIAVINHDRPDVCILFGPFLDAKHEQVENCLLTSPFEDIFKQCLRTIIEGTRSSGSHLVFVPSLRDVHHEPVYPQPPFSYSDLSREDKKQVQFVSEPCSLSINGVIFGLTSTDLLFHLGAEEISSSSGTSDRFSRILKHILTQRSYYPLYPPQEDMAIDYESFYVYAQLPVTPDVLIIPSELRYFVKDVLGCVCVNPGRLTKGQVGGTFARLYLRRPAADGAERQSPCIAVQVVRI

Row | Target | log2 fold change [1] | log2 fold change (crizotinib) | log2 fold change [2] | log2 fold change [3] | log2 fold change (duvelisib) | log2 fold change (gandotinib) | log2 fold change (tozasertib) | log2 fold change [4] | log2 fold change (doramapimod) | log2 fold change (ispinesib) | log2 fold change (bafetinib) | log2 fold change [5] | log2 fold change (nilotinib) | log2 fold change [6] | log2 fold change (dasatinib) | log2 fold change [7] | log2 fold change [8] | log2 fold change [9] | log2 fold change (tipifarnib) | log2 fold change (mubritinib)
1 | PSMC3 (UniProt P17980) | 0.002 | 0.012 | -0.098 | 0.067 | -0.048 | 0.027 | 0.024 | 0.011 | 0.017 | -0.024 | 0.072 | -0.033 | -0.004 | 0.059 | 0.016 | -0.017 | -0.1 | -0.005 | 0.124 | -0.016
2 | PRKCQ (UniProt Q04759) | 0.021 | -0.238 | 0.037 | -0.374 (active) | 0.022 | -0.165 | -0.033 | 0.023 | 0.038 | -0.106 | -0.027 | 0.024 | -0.051 | -0.821 (active) | -0.171 | 0.003 | 0.069 | 0.031 | -0.134 | 0.12
3 | POLA2 (UniProt Q14181) | 0.116 | -0.026 | 0.143 | -0.036 | 0.121 | -0.287 (active) | 0.091 | 0.047 | -0.013 | -0.028 | -0.038 | 0.058 | -0.036 | -0.072 | -0.101 | -0.02 | 0.022 | 0.001 | -0.04 | 0.041
4 | PMPCA (UniProt Q10713) | 0.006 | -0.014 | 0.033 | -0.07 | 0.055 | -0.076 | -0.022 | -0.011 | 0.028 | -0.043 | 0.063 | 0.016 | 0.024 | 0.057 | 0.54 (active) | -0.096 | 0.067 | 0.04 | 0.285 (active) | 0.087
5 | PSMA3 (UniProt P25788) | 0.011 | 0.052 | -0.012 | -0.117 | -0.074 | 0.054 | 0.046 | 0.007 | 0.018 | -0.002 | 0.06 | 0.003 | 0.041 | 0.041 | 0.029 | 0.008 | -0.003 | -0.005 | 0.006 | -0.016
6 | PNPLA2 (UniProt Q96AD5) | 0.048 | -0.055 | 0.094 | 0.095 | 0.156 | -0.303 | -0.06 | -0.065 | 0.046 | -0.395 (active) | 0.084 | -0.334 | 0.049 | -0.112 | -0.113 | -0.118 | 0.056 | 0.049 | -0.026 | 0.113
7 | PCYT1B (UniProt Q9Y5K3) | -0.008 | -0.109 | 0.147 | -0.109 | -0.019 | -0.088 | 0.024 | 0.044 | -0.036 | 0.12 | -0.193 | -0.068 | -1.28 (active) | -0.105 | -0.142 | -0.089 | -0.024 | -0.037 | -0.053 | 0.168
8 | PTGR2 (UniProt Q8N8N7) | 0.097 | -0.075 | 0.045 | 0.112 | 0.049 | 0.192 | 0 | -0.185 | 0.223 | 0.013 | 0.084 | -0.151 | 0.003 | -0.215 | -0.025 | 0.07 | 0.112 | 0.485 (active) | 0.184 | -0.066
9 | PRKAR2B (UniProt P31323) | -0.026 | -0.108 | -0.067 | -0.136 | 0.007 | -0.271 | 0.026 | 0.112 | 0.073 | -0.001 | -0.022 | 0.133 | 0.012 | -1.23 (active) | -0.078 | -0.16 | 0.022 | -0.07 | -0.103 | 0.189
10 | PPT1 (UniProt P50897) | 0.022 | -0.57 (active) | -0.008 | -0.029 | 0.023 | -0.018 | -0.012 | 0.023 | -0.004 | -0.394 (active) | -0.742 (active) | 0.011 | 0.021 | 0.02 | 0 | -0.001 | 0.006 | 0.019 | 0.025 | 0.027
11 | POLR3K (UniProt Q9Y2Y1) | -0.026 | 0.015 | 0.035 | -0.027 | 0.067 | 0.066 | -0.011 | -0.059 | 0.038 | -0.075 | -0.006 | -0.039 | 0.035 | -0.003 | 0.098 | 0.01 | -0.02 | -0.021 | 0.033 | -0.088
12 | PPP2R5E (UniProt Q16537) | -0.024 | -0.15 | 0.037 | 0.105 | 0.078 | 0.167 | -0.072 | 0.015 | -0.01 | -0.024 | -0.023 | -0.058 | -0.11 | 0.057 | -0.074 | -0.059 | -0.049 | -0.037 | -0.159 | 0.018
